# Hits are enriched below; roughly 13% of the tested compounds scored in any of these assays.
# Pf growth 96h: Primary qHTS for delayed death inhibitors of the malarial parasite plastid, 96 hour incubation; P. falciparum luciferase reporter growth, 96 h; AID 504834, 2011; Potency, µM (top dose mostly 28.7 µM), for the others: at the highest dose activity change, negative = inhibition, most hits filed as inhibitors; 6.9% of 320,000 active; note: potency is the fitted concentration of half-maximal effect
#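 Erythrocytes infected with luciferase-expressing P. falciparum were dispensed at 2% hematocrit and 0.05% parasitemia (final), then incubated with compounds 96 hours at 37 C in 5% CO2. Luminescence after detection reagent addition reported growth.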
# HCMV inh: qHTS Assay for inhibitors of the human cytomegalovirus (HCMV). HFF cells, HCMV-luciferase reporter, 72 h; active compounds read low. AID 1259415, 2018. activity change, negative = inhibition, % at 57.5 µM. 4.5% of 410,000 active; in the data active = activity change below about -60%; inconclusive = no clear call, values can overlap the other calls; inactive = above about -39%
#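 HFF cells seeded 16 h at 37C, treated with compounds, infected with luciferase-reporter HCMV at MOI 1 PFU/cell; luciferase read at 72 h post infection, normalized to buffer-only and Salinomycin controls.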
# Pf growth 48h: Primary qHTS for delayed death inhibitors of the malarial parasite plastid, 48 hour incubation; 5.9% of 310,000 active; Potency, µM (titrated, usually from 28.7 µM), for the others: top-dose activity change, negative = inhibition, usual class: inhibitors; P. falciparum luciferase growth in erythrocytes, 48 h; note: potency is the fitted concentration of half-maximal effect
#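 Compounds are pin-transferred into medium, infected erythrocytes (2% hematocrit, 0.1% parasitemia final) are added, and plates sit one parasite generation at 37 C in 5% CO2. Detection reagent is then added and luminescence measured.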
# HCV inh: qHTS Assay for Inhibitors of Hepatitis C Virus (HCV) | AID 651820, 2012 | Huh7.5.1 HCVcc-Cre infection, luciferase reporter, 44 h | Potency, µM (top dose mostly 41.8 µM), without a hit: top-dose activity change, negative = inhibition, actives largely listed as inhibitors | 3.4% of 340,000 active; note: potency is the fitted concentration of half-maximal effect
#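 Infectious HCV cell culture screen: compound-treated cells (1,000/well, pre-plated 4 h) are infected with HCVcc-Cre at roughly 0.5 moi and grown 44 h. Infection is quantified by luciferase signal after 15 min substrate incubation at room temperature.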
# Active calls of the source: *; ? = inconclusive; . = not tested or not shown; ! = a repeat was not active. Unless noted, calls come from the whole dose curve; as a rule, active = well fitted inhibition curve with a large enough effect; inconclusive = small, poorly fitted or top-dose-only effect, or another doubt; inactive = no such curve, though single readings can be large or run the other way. % is set by controls: 0 for no effect and ±100 for the full control effect.
SMILES,Pf growth 96h,HCMV inh,Pf growth 48h,HCV inh
Cc1ccc(NC(=O)CSCc2cc(=O)c3ccccc3[nH]2)c(C)c1,.,-6.1,.,.
Cc1ccc(S(=O)(=O)N2CCCc3cc(NC(=O)c4c(F)cccc4F)ccc32)cc1,13.7%,-69.2*!,-13.4%,10µM*
O=C(CN(Cc1ccc(F)cc1)S(=O)(=O)c1ccccc1)N1CCCCC1,4.15µM*,-24.1,?,-0.6%
CNC(=O)c1c(NC(=O)c2ccc(S(=O)(=O)N3CC(C)OC(C)C3)cc2)sc2c1CCN(C(C)C)C2 (stereo unspecified),-7.2%,13.8,?,?
COc1cccc(C(=O)NN2c3ccccc3CCc3ccccc32)c1,13.1µM*,?,9.28µM*,-6.2%
Cc1c(C(=O)Nc2ccccc2Br)oc2ccc(S(=O)(=O)N3CCOCC3)cc12,.,-36.3,.,.
O=C(COc1ccc(Br)cc1CNCCCN1CCOCC1)Nc1ccccc1,2.94µM*,-9.9,3.7µM*,?
C/C(=N\NC(=O)c1n[nH]c2c1CCC2)c1ccco1,119.4%,-65.1*,126.2%,-2.1%
COC(=O)C1=C(C)Nc2nnnn2C1c1ccc(Cl)cc1Cl (stereo unspecified),?,-16.7,4.65µM*,-8.5%
CC(C)c1nc(NCc2ccccc2)c(C#N)c2c1CCCC2,?,2.6,?,-0.4%
COc1ccc(CNC(=O)Nc2cccc(C(F)(F)F)c2)cc1OC,-21.6%,?,5.4%,-22.3%
CC(C)c1cccc(-c2csc(C(C)(O)c3ccncc3)n2)c1 (stereo unspecified),.,-76.8*,.,.
CC(=O)Nc1sc(N/N=C/c2ccccc2F)nc1-c1ccc(C)cc1,?,-1.1,8.28µM*,12.6µM*
CC(=O)c1ccc(NC(=O)c2cc3sccc3n2Cc2ccc(F)cc2)cc1,.,-32.5,.,.
COc1ccc(CC(=O)NNS(=O)(=O)c2ccccc2[N+](=O)[O-])cc1,4.65µM*,-28.7,24.4%,16.0%
COc1ccc(CN(C(=O)c2oc3cc(C)c(C)cc3c2C)C2CCS(=O)(=O)C2)cc1OC (stereo unspecified),2.94µM*,24.6,?,-17.8%
CC(C)NCC(O)COc1cccc2ccccc12 (stereo unspecified),?,30.9,10.4µM*,-15.1%
CC(C)CNc1ccc2c(c1)OC[C@H](C)NS2(=O)=O,.,2.8,.,.
CCOC(=O)Nc1ccc2c(c1)N(C(=O)CN1CCN(CCO)CC1)c1ccccc1CC2,11.7µM*,-28.2,?,8.6%
COc1ccc(CN(C)Cc2cc(=O)oc3cc(C)c(C(C)C)cc23)cc1OC,?,-12.5,?,?
COc1ccc2c(Sc3ccccc3)c(C(=O)N3CCC(C)CC3)[nH]c2c1,.,31.6,.,.
CCOC(=O)C1CCN(C(=O)Cn2ncc3c4ccccc4n(Cc4ccccc4)c3c2=O)CC1,.,35.6,.,.
C/C(=N/NS(=O)(=O)c1cccc([N+](=O)[O-])c1)c1ccc2c(c1)OCO2,0.828µM*,2.1,20.5%,4.3%
CCCCN1C(=O)C(CC(=O)NCC2CCCCC2)CC(C(=O)N(C)C)=C1C (stereo unspecified),.,-105.3*,.,.
Cc1ccc2oc(=O)c3cc(C(=O)Nc4cccc(C#N)c4)sc3c2c1,.,7.3,.,.
SMILES,Pf growth 96h,HCMV inh,Pf growth 48h,HCV inh
COc1ccccc1NC(=O)CN1CCN(CC(=O)Nc2ccc(F)cc2)CC1,?,15.5,?,?
Cc1ccc(CNC(=O)C(=O)NCCC2CCCCN2S(=O)(=O)c2ccccc2)cc1 (stereo unspecified),?,-10.1,-31.5%,?
CCc1nnc(SCC(=O)Nc2ccc(F)cc2F)c2cc3sc(C)cc3n12,.,17.7,.,.
CCc1cc(C(=O)Nc2cc(S(=O)(=O)N(CC)CC)ccc2N2CCN(C)CC2)sc1C,2.62µM*,-7.5,?,?
CCOC(=O)c1cc(C)n(Cc2ccccc2)c1C,6.57µM*,57.7,3.29µM*,-12.0%
COc1ccc(S(=O)(=O)Nc2ccc3c(c2)CCCN3S(=O)(=O)c2ccc(C)cc2)cc1F,.,-63.9*,.,.
CCOc1ccccc1NS(=O)(=O)c1ccc(N2CCCCS2(=O)=O)cc1,.,22.8,.,.
COc1ccc(C=C(C(=O)c2ccccc2)C(=O)c2ccccc2)cc1,.,32.6,.,.
O=C(NCc1ccccn1)C1CCCN(S(=O)(=O)c2ccccc2)C1 (stereo unspecified),.,?,4.6%,23.2%

# Compound activity: PubChem BioAssay, National Center for Advancing Translational Sciences (NCATS)
